Screening results as filed in PubChem BioAssay.
Compounds with a hit are over-represented: about 19% of the library has one in this group of screens.
HT1080 IDH1KD tx – kills HT-1080 cells with IDH1 knockdown. 2% of 360,000 active. HT-1080 IDH1 knockdown viability, ATP luminescence, 48 h. Potency, µM (highest dose often 46.1 µM), inactives show top-dose activity, negative = toxicity, usual class: cytotoxic;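 also: potency is read from the fitted curve at half-maximal effect; 0% = DMSO wells and -100% = cell-free medium wells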
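HT-1080-IDH1KD cells (IDH1 knocked down), 750/well in RPMI with 5% FBS, treated with compound 48 h at 37 degrees C. Viability by CellTiter-Glo luminescence, normalised to DMSO and no-cell wells; concentration-response curves classed.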
ELG1 DNA repair – blocks ELG1-dependent DNA repair in HEK293T cells | HEK293T ELG1-luciferase reporter, luminescence, 16 h; DNA damage induced by 5-fluorouridine | 2.3% of 330,000 active | AID 504467 | Potency, µM (doses to about 46.1 µM), for inactives: at the highest dose activity change, negative = inhibition, most hits filed as inhibitors; also: potency is read from the fitted curve at half-maximal effect; nearly all actives have a fitted effect of over 55% in size
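In this reporter screen, reduction of luminescence relative to DMSO vehicle indicated activity. Compounds and 5-fluorouridine were added together to 2,000 cells per well, incubated for 16 hr at 37 °C, then developed with ONE-Glo.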
HT1080NT lethal – kills 2HG-producing HT-1080-NT fibrosarcoma cells. HT-1080-NT fibrosarcoma viability, CellTiter-Glo ATP luminescence, 48 h. Potency, µM (doses to about 46.1 µM), inactives show top-dose activity, negative = less viability, usual class: cytotoxic. 1.6% of 360,000 active. AID 686970;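 also: NT is the 2HG producing partner of a matched IDH1 knockdown line; potency is read from the fitted curve at half-maximal effect; 0% = DMSO-treated cells and -100% = media-only wells without cells; nearly all actives have a fitted effect of over 55% in size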
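A 48-hour cytotoxicity screen used HT-1080-NT cells plated 2 hours before compound delivery. ATP-based CellTiter-Glo luminescence measured viability, normalized to DMSO and no-cell controls.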
IL-1B inflam inh – blocks inflammasome-driven IL-1 beta release; activity change, % at 57.5 µM; THP-1 LPS/ATP IL-1B secretion, AlphaLISA, 16 h; hits give low values; 4.7% of 360,000 active; in the data active = activity change below about -50%; inconclusive = mostly about -30% to -49%
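THP-1 cells pretreated 1 hr with compounds (up to 57.5 uM final), then stimulated with LPS (250 ng/mL final) plus ATP (1.25 mM final); secreted IL-1B measured by AlphaLISA after 16 hr, decreased signal indicating inhibition.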
TDP1 cell noCPT – qHTS for Inhibitors of human tyrosyl-DNA phosphodiesterase 1 (TDP1): qHTS in cells in absence of CPT | DT40 Tdp1-/- hTDP1 cells, no CPT, ATP luminescence, 48 h | 15% of 420,000 active | Potency, µM (titrated, usually from 46.2 µM), without a hit: top-dose activity change, negative = growth inhibition, hits mostly inhibitors; also: potency is read from the fitted curve at half-maximal effect; nearly all actives have a fitted effect of over 55% in size
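Stably hTDP1-transfected Tdp1-null chicken DT40 cells were treated with library compounds minus camptothecin and grown for at least 48 hr at 37 °C, after which cellular ATP was quantified by luminescence.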
DT40 TDP1 CPT – DT40-hTDP1 cell growth loss with CPT; chicken DT40 Tdp1-/-;hTDP1 cells + 20 nM CPT, ATP luminescence, 48 h; Potency, µM (highest dose often 46.2 µM), for inactives: at the highest dose activity change, negative = growth inhibition, actives largely listed as inhibitors; 12% of 420,000 active; AID 686979; also: potency is read from the fitted curve at half-maximal effect; nearly all actives have a fitted effect of over 55% in size
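Chicken DT40 Tdp1-/- cells stably complemented with human TDP1 were seeded at 400 cells/well in medium containing 20 nM camptothecin, exposed to pin-transferred compounds, and grown at 37 °C for at least 48 hr. Viability was read as ATP luminescence.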
An asterisk follows results filed as active; ? = inconclusive; . = not tested or not shown. Unless noted, calls follow the shape of the dose curve; as a rule, active = well fitted curve in the direction sought with a large enough effect; inconclusive = small, poorly fitted or top-dose-only effect, or another doubt; inactive = no such curve, though single readings can be large; an effect the other way counts as inactive or inconclusive. Unless noted, % is scaled to controls: 0 for no effect and ±100 for the full control effect.

SMILES	HT1080 IDH1KD tx	ELG1 DNA repair	HT1080NT lethal	IL-1B inflam inh	TDP1 cell noCPT	DT40 TDP1 CPT
O=C(CCNC(=O)c1ccccc1Cl)Nc1ccc(Cl)c(C(F)(F)F)c1	-14%	27%	-1%	-1	23µM*	?
CC(=O)O[C@](C)(CCC=C(C)C)C1CC=C(C)CC1 (stereo partly drawn)	.	.	.	.	4%	-14%
CC(C)(C)C(=O)Nc1ccc(Sc2ccc([N+](=O)[O-])cc2)cc1	-14%	?	-14%	-9	7.3µM*	8.2µM*
Cc1nc(C(=O)Nc2cc(F)cc(Cl)c2)sc1C1(C)CC(c2ccccc2)=NO1 (stereo not drawn)	-3%	.	-11%	?	21µM*	16µM*
Cc1cc(C)nc(NC(=O)c2cc3ccccc3o2)n1	-5%	12%	4%	-19	-9%	-14%
O=C1C(=Cc2ccc(F)cc2)Cc2ccccc21	5%	.	-2%	10	?	?
CC1=C(C(=O)Nc2ccc(Cl)cc2)C(c2ccccc2C)n2ncc(C(=O)Nc3ccc(C)cc3)c2N1 (stereo not drawn)	.	.	.	.	7.3µM*	7.3µM*
COc1cc(OC)cc(-c2nc3n(n2)C(c2ccccc2)C(C(N)=O)=C(C)N3)c1 (stereo not drawn)	.	.	.	.	-27%	-20%
Nc1nonc1-n1nnc(C(=O)N/N=C/c2ccc(O)cc2)c1CN1CCCCCC1	-3%	.	-1%	19	-2%	-6%
O=C(CCc1nc2ccccc2c(=O)[nH]1)Nc1ccc(Cl)c(Cl)c1	?	-4%	-14%	0	?	-23%
CCN1CCN(C(=O)c2cc(COc3ccc4ncccc4c3)on2)CC1	-1%	?	-27%	19	10µM*	16µM*
CCOc1cc(CNc2ccc(Br)cc2)cc(Br)c1OCC(=O)NC(C)(C)C	?	?	?	-26	?	21µM*
CC(=O)N1CCc2cc(S(=O)(=O)Nc3ccc(C)cc3)ccc21	-7%	-8%	-12%	33	?	?
CCN1CCN(C2=C(NS(=O)(=O)c3ccc(Br)cc3)C(=O)c3ccccc3C2=O)CC1	-14%	-3%	-5%	29	23µM*	21µM*
Cc1nc(SCc2nc3ccccc3[nH]2)c2oc3ccccc3c2n1	?	18µM*	-30%	-28	?	21µM*
COc1ccc(S(=O)(=O)N2CCCCCC2)cc1C(=O)N1CCN(c2ccccc2O)CC1	8%	13µM*	10%	-7	?	15µM*
C[C@@H]1CN([C@@H](C)CO)C(=O)CCCn2nncc2CO[C@H]1CN(C)S(=O)(=O)c1ccc(F)cc1	-4%	.	-1%	17	?	5%
Cc1ccc(-c2cc(-c3ccccc3O)nc(N/N=C/c3cccnc3)n2)cc1	-3%	?	?	6	12µM*	16µM*
CCOC(=O)N(Cc1ccccc1)Cc1ccc(C(=O)N[C@@H](Cc2ccccc2)C(=O)O)cc1	2%	.	8%	-4	-16%	-1%
OC[C@@H]1CN(Cc2ccncc2)C[C@H](n2cnc3c(NCc4ccncc4)ncnc32)O1	4%	.	1%	11	-20%	-11%
CN(C)c1ccc(CN(CC2CCCO2)C(=O)c2cccs2)cc1 (stereo not drawn)	0%	2%	-5%	0	-23%	?
O=C(NNC(=S)NC(=O)c1ccccc1[N+](=O)[O-])c1ccccc1O	-12%	-6%	-17%	25	18µM*	?
CCNc1nc(NCC)n2c(SCC(=O)Nc3ccc(CC)cc3)nnc2n1	0%	-4%	4%	-1	?	21µM*
O=C(N/N=C\c1cc(Cl)ccc1O)c1ccc(S(=O)(=O)N2CCCCC2)cc1	2.3µM*	?	7.3µM*	62	0.73µM*	0.65µM*
